Each molecule was assayed on T1, RSK2(Kin.Dom.2-C-terminal). Settings: concentration: 1 μM,replicates: in singlicate; n = 1.
T1 construct: gene RPS6KA3
In the case of Cc1ccn2nc(-c3ccc(F)cc3)c(-c3ccncc3)c2c1.Cl [GW457859], the “%Inh” value is reported as 0%.
For CS(=O)c1ccc(-c2coc3ccc(-c4n[nH]c(=O)o4)cc23)cc1 (centres unmarked), the “%Inh” value was 0%.
In the case of C[C@@H](Oc1cc(-n2cnc3cc(-c4cnn(C)c4)ccc32)sc1C(N)=O)c1ccccc1Cl [GSK580432], the “%Inh” value is reported as 2%.
CN1CCN(CCCNc2nccc(-c3c(-c4ccc(F)cc4)nn4cc(C(N)=O)ccc34)n2)CC1 [GW622475] was tested, and the “%Inh” value was 100%.
For C[C@@H](Oc1cc(-n2cnc3ccc(-c4ccncc4)cc32)sc1C(N)=O)c1ccccc1Cl [GSK483724], the “%Inh” value was 0%.
In the case of CS(=O)(=O)c1cccc(CNc2nc(Nc3ccc4c(c3)[C@@H]3C[C@@H]4CNC3=O)ncc2C(F)(F)F)c1, the “%Inh” value is reported as 0%.
COc1cc(Nc2nccc(N3CCC(NC(=O)c4cccc(C#N)c4)C3)n2)cc(OC)c1OC (centres unmarked) [GSK1379751] was tested, and the “%Inh” value was 0%.
In the case of COc1cccc(OC)c1C(=O)Nc1cccc(-c2nn3ccccc3c2-c2ccnc(Nc3cccc(F)c3)n2)c1 [GSK361065], the “%Inh” value is reported as 13%.
With O=C(NOCC1CC1)c1cc(Br)c(F)c(F)c1Nc1ccc(I)cc1Cl the “%Inh” value was 0%.
In the case of CNC(=O)c1ccccc1Nc1nc(Nc2cccc(CS(C)(=O)=O)c2)ncc1C.O=CO [GSK1520489], the “%Inh” value is reported as 12%.
In the case of C[C@@H]1CNc2c(sc3ccc4nc(-c5ccc(O)cc5)ccc4c23)C(=O)N1, the “%Inh” value is reported as 70%.
With O=C(Nc1cccc(Oc2ccc3nccn3n2)c1)Nc1cccc(C(F)(F)F)c1 the “%Inh” value was 25%.
NC(=O)Nc1sc(-c2ccc(F)cc2)cc1C(N)=O [GW789449] was tested, and the “%Inh” value was 45%.
For NC(=O)c1ccc(-c2cc3ncnc(SCC(=O)O)c3s2)cc1, the “%Inh” value was 0%.
For Cc1n[nH]c2cc(Nc3ccnc(Nc4cccc(CN5CCOCC5)c4)n3)ccc12 [GW682569], the “%Inh” value was 20%.
In the case of O=c1[nH]cc(-c2ccc(O)cc2)c2sc(-c3ccncc3)cc12 [GSK1033723], the “%Inh” value is reported as 23%.
With COC(=O)Nc1nc2cc(Oc3ccc(NC(=O)Nc4cc(C(F)(F)F)ccc4Cl)cc3)ccc2[nH]1.Cl [GW697465] the “%Inh” value was 10%.
For O=C1NCCc2[nH]c(-c3ccncc3)cc21, the “%Inh” value was 23%.
For Cl.Cl.NC[C@H](CC1CCCCC1)NC(=O)c1ccc(-c2ccnc3[nH]ccc23)s1 [GSK1581428], the “%Inh” value was 0%.
In the case of CC(=O)Nc1nc2cnc(Nc3cc(NC(=O)c4cccc(CC(C)(C)C#N)c4)ccc3C)nc2s1, the “%Inh” value is reported as 26%.
In the case of O=C(Nc1ccc(Oc2ccc3nc(NC(=O)C4CC4)cn3n2)c(F)c1)c1cccn(-c2ccccc2)c1=O, the “%Inh” value is reported as 28%.
In the case of CC(=O)Nc1ccc(-c2cc3ncnc(SCC(=O)O)c3s2)cc1, the “%Inh” value is reported as 0%.
For COC(=O)c1cccc(NC(=O)NC2CCN(c3ccnc(NCc4ccc(F)cc4)n3)CC2)c1 [GSK1379860], the “%Inh” value was 9%.
With COc1ccc(Nc2nccc(N3CCC(NC(=O)c4cccc(C#N)c4)C3)n2)cc1 (centres unmarked) [GSK1379730] the “%Inh” value was 18%.
In the case of Cn1ccc2ncnc(Oc3ccc(NC(=O)Nc4cncc(C(F)(F)F)c4)c(Cl)c3)c21, the “%Inh” value is reported as 0%.
With Cn1ccc2ncnc(Oc3ccc(NC(=O)Nc4cnn(C(C)(C)C)c4)c(Cl)c3)c21 the “%Inh” value was 0%.
For COc1cccc(C2=C(Nc3cccc(Cl)c3)C(=O)NC2=O)c1 [SB-341556], the “%Inh” value was 11%.
In the case of Cn1ccc2ncnc(Oc3ccc(NC(=O)Nc4cccc(C(F)(F)F)c4)c(F)c3)c21, the “%Inh” value is reported as 13%.
With CC(C(=O)NC1CCN(c2ccnc(Nc3ccc(F)cc3)n2)C1)c1ccc(Cl)cc1 (centres unmarked) [GSK1379713] the “%Inh” value was 17%.
With O=C(NCC1CC1)c1ccc(-c2cc(C(=O)NC3CC3)ccc2F)cc1 [GW810445] the “%Inh” value was 0%.
With Cc1cccc2c(-c3ccncc3)c(-c3ccc(F)cc3)nn12.Cl [GW461487] the “%Inh” value was 32%.
With c1ccc(Oc2ccc(Nc3ccnc4ccc(-c5ccccn5)cc34)cc2)cc1 [GW407034] the “%Inh” value was 8%.
O=C(Nc1ccccc1)c1cccc(Oc2ccc3nccn3n2)c1 was tested, and the “%Inh” value was 46%.
For Cc1ccc2c(-c3ccnc(Nc4ccc(C(F)(F)F)cc4)n3)cnn2n1 [GW819776], the “%Inh” value was 0%.
CC(C)c1nc(-c2cccc(NS(=O)(=O)c3ccccc3)c2)c(-c2ccnc(Nc3ccc4c(c3)CN(C)CC4)n2)s1 [GSK1649598] was tested, and the “%Inh” value was 0%.
In the case of CN(c1ccccc1CNc1nc(Nc2ccc3c(c2)CC(=O)N3)ncc1C(F)(F)F)S(C)(=O)=O, the “%Inh” value is reported as 0%.
For CCn1c(-c2nonc2N)nc2cncc(Br)c21 [SB-738004], the “%Inh” value was 27%.

The molecules below were run on T2, RSK3(Kin.Dom.1-N-terminal). Settings: concentration: 1 μM,replicates: in singlicate; n = 1.
T2 construct: gene RPS6KA2
Cc1ccn2nc(-c3ccc(F)cc3)c(-c3ccncc3)c2c1.Cl [GW457859] was tested, and the “%Inh” value was 0%.
In the case of CS(=O)c1ccc(-c2coc3ccc(-c4n[nH]c(=O)o4)cc23)cc1 (centres unmarked), the “%Inh” value is reported as 9%.
With C[C@@H](Oc1cc(-n2cnc3cc(-c4cnn(C)c4)ccc32)sc1C(N)=O)c1ccccc1Cl [GSK580432] the “%Inh” value was 77%.
In the case of CN1CCN(CCCNc2nccc(-c3c(-c4ccc(F)cc4)nn4cc(C(N)=O)ccc34)n2)CC1 [GW622475], the “%Inh” value is reported as 12%.
C[C@@H](Oc1cc(-n2cnc3ccc(-c4ccncc4)cc32)sc1C(N)=O)c1ccccc1Cl [GSK483724] was tested, and the “%Inh” value was 39%.
In the case of CS(=O)(=O)c1cccc(CNc2nc(Nc3ccc4c(c3)[C@@H]3C[C@@H]4CNC3=O)ncc2C(F)(F)F)c1, the “%Inh” value is reported as 85%.
With COc1cc(Nc2nccc(N3CCC(NC(=O)c4cccc(C#N)c4)C3)n2)cc(OC)c1OC (centres unmarked) [GSK1379751] the “%Inh” value was 4%.
In the case of COc1cccc(OC)c1C(=O)Nc1cccc(-c2nn3ccccc3c2-c2ccnc(Nc3cccc(F)c3)n2)c1 [GSK361065], the “%Inh” value is reported as 6%.
O=C(NOCC1CC1)c1cc(Br)c(F)c(F)c1Nc1ccc(I)cc1Cl was tested, and the “%Inh” value was 1%.
With CNC(=O)c1ccccc1Nc1nc(Nc2cccc(CS(C)(=O)=O)c2)ncc1C.O=CO [GSK1520489] the “%Inh” value was 99%.
C[C@@H]1CNc2c(sc3ccc4nc(-c5ccc(O)cc5)ccc4c23)C(=O)N1 was tested, and the “%Inh” value was 12%.
With O=C(Nc1cccc(Oc2ccc3nccn3n2)c1)Nc1cccc(C(F)(F)F)c1 the “%Inh” value was 0%.
For NC(=O)Nc1sc(-c2ccc(F)cc2)cc1C(N)=O [GW789449], the “%Inh” value was 21%.
With NC(=O)c1ccc(-c2cc3ncnc(SCC(=O)O)c3s2)cc1 the “%Inh” value was 2%.
With Cc1n[nH]c2cc(Nc3ccnc(Nc4cccc(CN5CCOCC5)c4)n3)ccc12 [GW682569] the “%Inh” value was 0%.
For O=c1[nH]cc(-c2ccc(O)cc2)c2sc(-c3ccncc3)cc12 [GSK1033723], the “%Inh” value was 0%.
In the case of COC(=O)Nc1nc2cc(Oc3ccc(NC(=O)Nc4cc(C(F)(F)F)ccc4Cl)cc3)ccc2[nH]1.Cl [GW697465], the “%Inh” value is reported as 21%.
For O=C1NCCc2[nH]c(-c3ccncc3)cc21, the “%Inh” value was 16%.
With Cl.Cl.NC[C@H](CC1CCCCC1)NC(=O)c1ccc(-c2ccnc3[nH]ccc23)s1 [GSK1581428] the “%Inh” value was 57%.
CC(=O)Nc1nc2cnc(Nc3cc(NC(=O)c4cccc(CC(C)(C)C#N)c4)ccc3C)nc2s1 was tested, and the “%Inh” value was 0%.
With O=C(Nc1ccc(Oc2ccc3nc(NC(=O)C4CC4)cn3n2)c(F)c1)c1cccn(-c2ccccc2)c1=O the “%Inh” value was 0%.
With CC(=O)Nc1ccc(-c2cc3ncnc(SCC(=O)O)c3s2)cc1 the “%Inh” value was 14%.
With COC(=O)c1cccc(NC(=O)NC2CCN(c3ccnc(NCc4ccc(F)cc4)n3)CC2)c1 [GSK1379860] the “%Inh” value was 3%.
COc1ccc(Nc2nccc(N3CCC(NC(=O)c4cccc(C#N)c4)C3)n2)cc1 (centres unmarked) [GSK1379730] was tested, and the “%Inh” value was 0%.
In the case of Cn1ccc2ncnc(Oc3ccc(NC(=O)Nc4cncc(C(F)(F)F)c4)c(Cl)c3)c21, the “%Inh” value is reported as 9%.
Cn1ccc2ncnc(Oc3ccc(NC(=O)Nc4cnn(C(C)(C)C)c4)c(Cl)c3)c21 was tested, and the “%Inh” value was 0%.
With COc1cccc(C2=C(Nc3cccc(Cl)c3)C(=O)NC2=O)c1 [SB-341556] the “%Inh” value was 1%.
In the case of Cn1ccc2ncnc(Oc3ccc(NC(=O)Nc4cccc(C(F)(F)F)c4)c(F)c3)c21, the “%Inh” value is reported as 0%.
In the case of CC(C(=O)NC1CCN(c2ccnc(Nc3ccc(F)cc3)n2)C1)c1ccc(Cl)cc1 (centres unmarked) [GSK1379713], the “%Inh” value is reported as 0%.
O=C(NCC1CC1)c1ccc(-c2cc(C(=O)NC3CC3)ccc2F)cc1 [GW810445] was tested, and the “%Inh” value was 0%.
Cc1cccc2c(-c3ccncc3)c(-c3ccc(F)cc3)nn12.Cl [GW461487] was tested, and the “%Inh” value was 0%.
For c1ccc(Oc2ccc(Nc3ccnc4ccc(-c5ccccn5)cc34)cc2)cc1 [GW407034], the “%Inh” value was 19%.
For O=C(Nc1ccccc1)c1cccc(Oc2ccc3nccn3n2)c1, the “%Inh” value was 24%.
For Cc1ccc2c(-c3ccnc(Nc4ccc(C(F)(F)F)cc4)n3)cnn2n1 [GW819776], the “%Inh” value was 0%.
CC(C)c1nc(-c2cccc(NS(=O)(=O)c3ccccc3)c2)c(-c2ccnc(Nc3ccc4c(c3)CN(C)CC4)n2)s1 [GSK1649598] was tested, and the “%Inh” value was 15%.
In the case of CN(c1ccccc1CNc1nc(Nc2ccc3c(c2)CC(=O)N3)ncc1C(F)(F)F)S(C)(=O)=O, the “%Inh” value is reported as 91.1%.
In the case of CCn1c(-c2nonc2N)nc2cncc(Br)c21 [SB-738004], the “%Inh” value is reported as 9%.
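Also: KINOMEscan kinase panel screen.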
